# Results taken from PubChem BioAssay AID1159580 (chemical genetic matrix, 2015).
# Where “and” joins values, the source holds several entries; their conditions need not be identical. Equal values may be shown once. About 2,000 (36%) of roughly 5,500 compounds were called active. Inconclusive results (about 18%) are left out. The list shows a part of the results. Unmarked numbers belong to inactive results. No stated cut-off is given here; in the data, active means normalized growth mostly below about 0.91 (no sharp cut-off); inconclusive means no clear call, values can overlap the other calls; inactive means mostly above about 0.92.
# Assay: chemical genetic growth profiling, strain panel (AID 1159580);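 further: tested at 20 µM; growth read once vehicle control cultures reached saturation at 30 °C; 1 = growth at the plate median or of vehicle wells; lower values mean less growth of the strain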
# Settings: S. cerevisiae deletion strains, growth OD
compound,measurement,setting,value
Oc1cc(O)c2c(c1)O[C@H](c1cc(O)c(O)c(O)c1)[C@H](O)C2,normalized growth,"locus YAL021C, strain ccr4, hits give low values",0.992
same,normalized growth,"locus YAL026C, strain drs2, hits give low values",1.02
same,normalized growth,"locus YAL030W, strain snc1, hits give low values",1.01
same,normalized growth,"locus YBL061C, strain skt5, hits give low values",1.02
same,normalized growth,"locus YBR009C, strain hhf1, hits give low values",1.02
same,normalized growth,"locus YBR021W, strain FUR4, hits give low values",1.03
same,normalized growth,"locus YBR023C, strain chs3, hits give low values",1.02
same,normalized growth,"locus YBR171W, strain sec66, hits give low values",1.03
same,normalized growth,"locus YBR229C, strain ROT2, hits give low values",0.996
same,normalized growth,"locus YBR231C, strain swc5, hits give low values",1
same,normalized growth,"locus YBR279W, strain paf1, hits give low values",1.01
same,normalized growth,"locus YCL011C, strain gbp2, hits give low values",1.02
same,normalized growth,"locus YCL016C, strain dcc1, hits give low values",1.02
same,normalized growth,"locus YCL029C, strain bik1, hits give low values",0.986
same,normalized growth,"locus YCL061C, strain MRC1, hits give low values",1.02
same,normalized growth,"locus YCL069W, strain vba3, hits give low values",1.02
same,normalized growth,"locus YCR088W, strain abp1, hits give low values",1.02
same,normalized growth,"locus YDL005C, strain med2, hits give low values",1.03
same,normalized growth,"locus YDL035C, strain GPR1, hits give low values",1.03
same,normalized growth,"locus YDL040C, strain nat1, hits give low values",1.01
same,normalized growth,"locus YDL074C, strain BRE1, hits give low values",0.981
same,normalized growth,"locus YDL101C, strain DUN1, hits give low values",0.985
same,normalized growth,"locus YDL185W, strain tfp1, hits give low values",0.983
same,normalized growth,"locus YDL192W, strain arf1, hits give low values",0.982
same,normalized growth,"locus YDR001C, strain nth1, hits give low values",1.02
same,normalized growth,"locus YDR069C, strain doa4, hits give low values",0.993
same,normalized growth,"locus YDR101C, strain arx1, hits give low values",0.985
same,normalized growth,"locus YDR137W, strain rgp1, hits give low values",1.06
same,normalized growth,"locus YDR150W, strain NUM1, hits give low values",0.995
same,normalized growth,"locus YDR159W, strain sac3, hits give low values",1.18 [resistant] (active)
same,normalized growth,"locus YDR162C, strain NBP2, hits give low values",1.02
same,normalized growth,"locus YDR195W, strain ref2",1.05
same,normalized growth,"locus YDR297W, strain sur2, hits give low values",1.02
same,normalized growth,"locus YDR318W, strain mcm21, hits give low values",0.999
same,normalized growth,"locus YDR334W, strain swr1, hits give low values",1.02
same,normalized growth,"locus YDR335W, strain msn5, hits give low values",1.01
same,normalized growth,"locus YDR388W, hits give low values",0.988
same,normalized growth,"locus YDR392W, strain spt3, hits give low values",1.02
same,normalized growth,"locus YDR502C, strain sam2, hits give low values",1.02
same,normalized growth,"locus YEL003W, strain gim4, hits give low values",1.02
same,normalized growth,"locus YEL037C, strain rad23, hits give low values",1.01
same,normalized growth,"locus YEL061C, strain CIN8 (second series), hits give low values",1.03
same,normalized growth,"locus YEL061C, strain CIN8, hits give low values",0.999
same,normalized growth,"locus YER015W, strain faa2, hits give low values",0.999
same,normalized growth,"locus YER016W, strain bim1, hits give low values",1.02
same,normalized growth,"locus YER110C, hits give low values",0.984
same,normalized growth,"locus YER111C, strain swi4, hits give low values",1.01
same,normalized growth,"locus YER155C, strain BEM2 (second series), hits give low values",1.01
same,normalized growth,"locus YER155C, strain BEM2, hits give low values",1.01
same,normalized growth,"locus YER167W, strain BCK2, hits give low values",1.02
same,normalized growth,"locus YFR010W, strain ubp6, hits give low values",1.02
same,normalized growth,"locus YGL078C, strain dbp3, hits give low values",0.993
same,normalized growth,"locus YGL086W, strain mad1, hits give low values",0.993
same,normalized growth,"locus YGL167C, strain pmr1, hits give low values",1.01
same,normalized growth,"locus YGL173C, strain kem1, hits give low values",1.02
same,normalized growth,"locus YGL227W, strain vid30, hits give low values",1.02
same,normalized growth,"locus YGL240W, strain doc1, hits give low values",1.03
same,normalized growth,"locus YGL248W, strain PDE1, hits give low values",0.991
same,normalized growth,"locus YGL253W, strain hxk2, hits give low values",1.03
same,normalized growth,"locus YGR135W, strain pre9, hits give low values",0.99
same,normalized growth,"locus YGR252W, strain gcn5, hits give low values",1.02
same,normalized growth,"locus YHR013C, strain ard1, hits give low values",1.03
same,normalized growth,"locus YHR027C, strain rpn1, hits give low values",1.02
same,normalized growth,"locus YHR030C, strain SLT2, hits give low values",0.992 and 0.996
same,normalized growth,"locus YHR079C, strain IRE1 (second series), hits give low values",1.01
same,normalized growth,"locus YHR079C, strain IRE1, hits give low values",1.01
same,normalized growth,"locus YHR094C, strain hxt1, hits give low values",0.983
same,normalized growth,"locus YHR129C, strain ARP1, hits give low values",0.997
same,normalized growth,"locus YHR142W, strain chs7, hits give low values",1.04
same,normalized growth,"locus YHR200W, strain rpn10, hits give low values",0.994
same,normalized growth,"locus YIL066C, strain RNR3, hits give low values",1.01
same,normalized growth,"locus YIL073C, strain SPO22, hits give low values",1.01
same,normalized growth,"locus YIL125W, strain kgd1, hits give low values",0.997
same,normalized growth,"locus YIR030C, strain dcg1, hits give low values",1
same,normalized growth,"locus YJL092W, strain hpr5, hits give low values",1.02
same,normalized growth,"locus YJL095W, strain BCK1 (second series), hits give low values",1.02
same,normalized growth,"locus YJL095W, strain BCK1, hits give low values",0.947 and 1.01
same,normalized growth,"locus YJL115W, strain asf1, hits give low values",1.03
same,normalized growth,"locus YJL129C, strain trk1, hits give low values",1.08
same,normalized growth,"locus YJL134W, strain LCB3, hits give low values",0.992
same,normalized growth,"locus YJL154C, strain vps35, hits give low values",1.02
same,normalized growth,"locus YJL164C, strain tpk1, hits give low values",1.01
same,normalized growth,"locus YJL166W, strain qcr8, hits give low values",1.02
same,normalized growth,"locus YJL168C, strain set2, hits give low values",1
same,normalized growth,"locus YJL187C, strain SWE1 (second series), hits give low values",0.952
same,normalized growth,"locus YJL187C, strain SWE1, hits give low values",1.02
